In PubChem BioAssay AID1222 (Sanford-Burnham Center for Chemical Genomics, 2008):
Fewer than 10 of roughly 190,000 compounds were called active.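 How the source made its calls: active means EC50 below 50 µM in the dose-response confirmation; inactive means the rest.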 Not all results are given here. Potency and affinity values are given separately.

Test: protection against thapsigargin-triggered cell killing – 384-well, CSM14.1, ATP luminescence, primary screen (AID 1222);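 further: death triggered by thapsigargin at about 15 µM added after 2 h compound pretreatment; cell ATP read after overnight thapsigargin exposure of roughly 18 to 22 hours; reference of the scale not given here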
Settings: CSM14.1 thapsigargin-induced death rescue, at 20 µM, hits give high values

Which cellular ATP content (survival) does the source give for `O=C(NCC1CC1)[C@@H]1C[C@H]1[C@@H](NP(=O)(c1ccccc1)c1ccccc1)c1ccccc1` here?
Its cellular ATP content (survival) is -1.2% (inactive).

With `CC(=O)c1ccc(OCCCN2CCCCC2)cc1` as the compound, how does the cellular ATP content (survival) read?
The cellular ATP content (survival) was -1.3% (inactive).

With `O=C(COC(=O)c1cc(Br)ccc1O)Nc1cc(S(=O)(=O)N2CCCC2)ccc1Cl` as the compound, how does the cellular ATP content (survival) read?
The cellular ATP content (survival) was -0.8% (inactive).

Which cellular ATP content (survival) does the source give for `O=C(NCCCN1CCCC1)c1cc2c(Cl)nc3ccccc3c2s1` here?
The cellular ATP content (survival) was -12% (inactive).

With `CC(=O)Cn1c(N2CCC(Cc3ccccc3)CC2)nc2c1c(=O)[nH]c(=O)n2C` as the compound, how does the cellular ATP content (survival) read?
Its cellular ATP content (survival) is -1.8% (inactive).

Which cellular ATP content (survival) does the source give for `CCn1c(SCc2ccccc2Cl)nc2nc3c(cc2c1=O)CCCC3` here?
The cellular ATP content (survival) was -4.7% (inactive).

With `CC(=O)Nc1ccc(OCc2cccc([N+](=O)[O-])c2)cc1` as the compound, how does the cellular ATP content (survival) read?
Its cellular ATP content (survival) is 1.1% (inactive).

With `O=C(CSc1nc2ccccc2[nH]1)Nc1nc(-c2cccc(Br)c2)cs1` as the compound, how does the cellular ATP content (survival) read?
Its cellular ATP content (survival) is -3.8% (inactive).

With `CCOC(=O)C1CCN(C(=O)CCS(=O)(=O)c2ccc3c(c2)CC(C)N3C(=O)CC)CC1` (centres undefined) as the compound, how does the cellular ATP content (survival) read?
Its cellular ATP content (survival) is 0.4% (inactive).

Which cellular ATP content (survival) does the source give for `Cc1ccc(C)c(N2CCN(C(=O)CN(C)S(=O)(=O)c3cnc[nH]3)CC2)c1` here?
The cellular ATP content (survival) was -1.7% (inactive).

With `O=C(NCCO)c1cccc2c1C(=O)c1ccccc1-2` as the compound, how does the cellular ATP content (survival) read?
The cellular ATP content (survival) was -1.3% (inactive).

With `Cc1[nH]c2ccccc2c1C(=O)COC(=O)Cn1c(C(F)(F)F)nc2ccccc21` as the compound, how does the cellular ATP content (survival) read?
The cellular ATP content (survival) was 0.2% (inactive).

For `Cc1ccc(CNS(=O)(=O)/C=C/c2ccc3c(c2)OCO3)cc1`, which cellular ATP content (survival) is on record?
The cellular ATP content (survival) was -2.2% (inactive).

Which cellular ATP content (survival) does the source give for `CC(=O)Nc1ccccc1C(=O)N1CCN(c2cccc(C)c2C)CC1` here?
The cellular ATP content (survival) was -1.4% (inactive).

With `O=C(NCc1ccccn1)C1CC(c2ccc(F)cc2)=NO1` (centres undefined) as the compound, how does the cellular ATP content (survival) read?
Its cellular ATP content (survival) is -1% (inactive).

With `CSc1nccc(N2CCN(c3ccc(F)cc3)CC2)n1` as the compound, how does the cellular ATP content (survival) read?
The cellular ATP content (survival) was 5.7% (inactive).

Which cellular ATP content (survival) does the source give for `Cc1ccc(NC(=O)c2ccc(OC(=S)N3CCOCC3)cc2)cc1` here?
The cellular ATP content (survival) was -1.3% (inactive).

Which cellular ATP content (survival) does the source give for `Cc1cc(C)n(C(=O)COc2c(C)cccc2C)n1` here?
The cellular ATP content (survival) was -2.8% (inactive).

Which cellular ATP content (survival) does the source give for `CCc1ccc(-c2nc(CCl)cs2)cc1` here?
The cellular ATP content (survival) was -1.7% (inactive).

With `C=CCNCCCCOc1ccc(C)cc1[N+](=O)[O-]` as the compound, how does the cellular ATP content (survival) read?
The cellular ATP content (survival) was -1.5% (inactive).

With `CN(C)S(=O)(=O)c1ccc(C(=O)OCc2ccc(C#N)cc2)cc1` as the compound, how does the cellular ATP content (survival) read?
The cellular ATP content (survival) was -0.2% (inactive).

Which cellular ATP content (survival) does the source give for `C(=N\Nc1nc(N2CCOCC2)nc(N2CCOCC2)n1)/c1cccnc1` here?
Its cellular ATP content (survival) is 1.2% (inactive).

Which cellular ATP content (survival) does the source give for `CCOC(=O)c1cc2cc([N+](=O)[O-])cc(OC)c2oc1=O` here?
Its cellular ATP content (survival) is 0% (inactive).

With `CC(=O)c1c(C)[nH]c(C(=O)COC(=O)CCSc2ccccc2)c1C` as the compound, how does the cellular ATP content (survival) read?
Its cellular ATP content (survival) is 0.3% (inactive).

For `COc1ccc(-c2csc(Nc3ccccc3)n2)cc1`, which cellular ATP content (survival) is on record?
Its cellular ATP content (survival) is -1.2% (inactive).

Which cellular ATP content (survival) does the source give for `C=CC[C@@H]1Cc2c(Br)ccc(Br)c2[C@@H](CC=C)N1` here?
Its cellular ATP content (survival) is -0.9% (inactive).

With `Cc1ccccc1OCc1nnc(SCC(=O)Nc2ccc3nc(SCC(=O)Nc4ccccc4)sc3c2)n1C` as the compound, how does the cellular ATP content (survival) read?
The cellular ATP content (survival) was -0.5% (inactive).

For `COc1cc(NC(=O)CN2c3cccc4cccc(c34)S2(=O)=O)cc(OC)c1OC`, which cellular ATP content (survival) is on record?
The cellular ATP content (survival) was -1% (inactive).

Which cellular ATP content (survival) does the source give for `C=CCn1c(=O)c(C(=O)OCC)c(O)c2ccccc21` here?
The cellular ATP content (survival) was -1.4% (inactive).

Which cellular ATP content (survival) does the source give for `CC(C)c1ccc(N2C(=O)CSC23C(=O)N2CCCc4cccc3c42)cc1` (centres undefined) here?
Its cellular ATP content (survival) is -0.3% (inactive).

Which cellular ATP content (survival) does the source give for `O=C1CCc2cc(S(=O)(=O)NC(Cc3ccccc3)C(=O)NC3CCCCC3)ccc2N1` (centres undefined) here?
Its cellular ATP content (survival) is 0% (inactive).

For `Cc1ccc(CCNC(=O)C2CCN(C(=O)N(C)C)CC2)cc1`, which cellular ATP content (survival) is on record?
The cellular ATP content (survival) was -1.1% (inactive).

Which cellular ATP content (survival) does the source give for `CCOC(=O)CC1ON(C)C(=O)N1c1ccc(Cl)cc1Cl` (centres undefined) here?
Its cellular ATP content (survival) is 0.4% (inactive).

With `COc1cc(/C=N/Nc2nc(Nc3ccccc3)nc(N3CCCCC3)n2)ccc1OCC(=O)O` as the compound, how does the cellular ATP content (survival) read?
The cellular ATP content (survival) was -1.5% (inactive).

For `COCCN(C(=O)Cc1cccs1)C(C(=O)NC1CCCC1)c1ccc(OC)c(OC)c1` (centres undefined), which cellular ATP content (survival) is on record?
Its cellular ATP content (survival) is -1% (inactive).

For `Cc1ccc(-c2nnc(CSc3nnc(COc4cccc5ccccc45)n3-c3ccccc3)o2)cc1`, which cellular ATP content (survival) is on record?
The cellular ATP content (survival) was 0.6% (inactive).

For `CC(C)=CCN1CCN(Cc2ccc(C)s2)CC1CCO` (centres undefined), which cellular ATP content (survival) is on record?
Its cellular ATP content (survival) is 0.8% (inactive).

With `c1cnc2c(SCc3ccc(-c4nnco4)cc3)cccc2c1` as the compound, how does the cellular ATP content (survival) read?
Its cellular ATP content (survival) is -0.4% (inactive).

For `CC(=O)Nc1nc2ccc(NC(=O)c3ccco3)cc2s1`, which cellular ATP content (survival) is on record?
Its cellular ATP content (survival) is -5.6% (inactive).

Which cellular ATP content (survival) does the source give for `O=C1OC(Cc2ccccn2)C(=O)C1=C1SCCS1` (centres undefined) here?
The cellular ATP content (survival) was -2.9% (inactive).

With `O=C(c1ccc(Cl)c(S(=O)(=O)N2CCCCCC2)c1)N1CCN(c2ccccc2O)CC1` as the compound, how does the cellular ATP content (survival) read?
Its cellular ATP content (survival) is 0.3% (inactive).

Which cellular ATP content (survival) does the source give for `NS(=O)(=O)c1ccc(CCNC(=O)CN2CCN(c3cccc(Cl)c3)CC2)cc1` here?
Its cellular ATP content (survival) is -2.9% (inactive).

For `Cn1c(N)c(C(=O)COC(=O)c2ccnc3ccccc23)c(=O)n(C)c1=O`, which cellular ATP content (survival) is on record?
The cellular ATP content (survival) was -2.1% (inactive).

With `O=C1CCCN1CCCN1C(=O)N[C@@H](Cc2ccccc2)C1=O` as the compound, how does the cellular ATP content (survival) read?
The cellular ATP content (survival) was 2% (inactive).

Which cellular ATP content (survival) does the source give for `Cc1cc(C)cc(OCC(=O)NNC(=O)C2CCCO2)c1` (centres undefined) here?
Its cellular ATP content (survival) is -0.3% (inactive).

For `CC1CCCC(NC(=O)COC(=O)Cc2ccsc2)C1C` (centres undefined), which cellular ATP content (survival) is on record?
Its cellular ATP content (survival) is -1.7% (inactive).

With `Cc1ccc(CSCc2nnc(SCC(=O)N3CCN(c4ccccc4)CC3)n2C)cc1` as the compound, how does the cellular ATP content (survival) read?
The cellular ATP content (survival) was 2% (inactive).

With `N#Cc1ccccc1Cn1cc(/C=C/[N+](=O)[O-])c2ccccc21` as the compound, how does the cellular ATP content (survival) read?
Its cellular ATP content (survival) is 4% (inactive).

With `O=C(CCn1nnc2ccccc21)Nc1nnc(-c2ccccc2F)s1` as the compound, how does the cellular ATP content (survival) read?
Its cellular ATP content (survival) is 0.6% (inactive).

For `Cc1ccc(C)c(N2CCN(C(=O)COc3cc(=O)n(C)c4ccccc34)CC2)c1`, which cellular ATP content (survival) is on record?
Its cellular ATP content (survival) is -0.1% (inactive).

With `Cc1ccc(CNC(=O)C(=O)NCC2OCCN2C(=O)c2cccs2)cc1` (centres undefined) as the compound, how does the cellular ATP content (survival) read?
The cellular ATP content (survival) was -0.2% (inactive).

For `CCN1C=C(Cc2ccc(OC)cc2)C2=C(C1)C(c1ccc(OC)cc1)C(C#N)=C(N)O2` (centres undefined), which cellular ATP content (survival) is on record?
The cellular ATP content (survival) was -1.8% (inactive).

For `O=C(N/N=C/c1ccc(OCC(=O)N2CCCCC2)cc1)c1ccccc1O`, which cellular ATP content (survival) is on record?
Its cellular ATP content (survival) is 2.1% (inactive).

Which cellular ATP content (survival) does the source give for `CCC1Sc2ccccc2N(CC(=O)NC2CCCC2)C1=O` (centres undefined) here?
The cellular ATP content (survival) was -1.6% (inactive).

Which cellular ATP content (survival) does the source give for `Cc1ccc(C(=O)N/C(=C\c2ccc(Br)cc2)c2nc(=S)[nH][nH]2)cc1` here?
The cellular ATP content (survival) was -11.2% (inactive).

For `COc1ccc(OC)c(NC(=O)C2CCC(CNc3c(N4CCC(C)CC4)c(=O)c3=O)CC2)c1` (centres undefined), which cellular ATP content (survival) is on record?
Its cellular ATP content (survival) is 1.6% (inactive).

Which cellular ATP content (survival) does the source give for `O=CN1CCN(C(=O)c2ccc([N+](=O)[O-])cc2)CC1` here?
The cellular ATP content (survival) was 1.3% (inactive).

With `COc1cccc(C(=O)CSc2nnc(CNS(C)(=O)=O)n2-c2ccc(C)cc2)c1` as the compound, how does the cellular ATP content (survival) read?
Its cellular ATP content (survival) is 0.4% (inactive).

With `COCc1ccc([C@@H]2C[C@H]3CN(Cc4ccccc4C)C(=O)[C@]34CCCN24)o1` as the compound, how does the cellular ATP content (survival) read?
Its cellular ATP content (survival) is 6.6% (inactive).
